From PubChem BioAssay
Most compounds without a hit are left out; they make up all but 3.2% or so of the library.
MEKK2mut PB1 HTS: MEK5 binding signal on mutant MEKK2 PB1, primary screen, biochemical, multiplex bead flow cytometry, Alexa488-MEK5; AID 1530, 2009; hit rate 0.35% among 290,000; percent response, % at 10 µM; Alexa488-MEK5 binding to MEKK2 mutant; in the data active = percent response above about 24%, passing the limit was not always enough
MEKK2 WT-MEK5: modulators of MEK5 binding to wildtype MEKK2, primary screen, biochemical, multiplex bead flow cytometry, Alexa488-MEK5. Mitogen-activated protein kinase kinase kinase 2 (Homo sapiens), Q9Y2U5. Alexa488-MEK5 binding to MEKK2 WT; actives lie on both sides. binding response (% of control), % at 10 µM. hit rate 1.1% among 290,000; in the data active = binding response below about 67% or above about 130%
MEKK3 PB1 HTS: modulators of MEKK3-MEK5 PB1 binding, primary screen, biochemical, wildtype MEKK3, multiplex bead flow cytometry, Alexa488-MEK5. bead-based flow cytometry, Alexa488-MEK5 binding to MEKK3; actives lie on both sides; 0 = blocked by unlabeled MEK5, 100 = vehicle. binding response (% of control), % at 10 µM. hit rate 1.4% among 290,000. AID 1529, 2009;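 active = binding response more than 3 SD above or below the average of its plate-row segment, actives on both sides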;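 also: Alexa488 bead fluorescence after subtracting the streptavidin-only scavenger bead signal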
NRP1-CendR mod: modulators of CendR peptide binding to NRP-1, primary screen, biochemical, fluorescence polarization, uHTS; AID 602438, 2012; hit rate 0.85% among 360,000; Neuropilin-1 (Homo sapiens), O14786; inhibition, % at 25 µM; FAM-RPARPAR peptide binding to NRP-1;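 active = inhibition or corrected inhibition above about 18%, plus a signal ratio from 0.5 to 1.5, limit read from the data, passing the limit was not always enough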
Target sequence (O14786 whole entry, looked up): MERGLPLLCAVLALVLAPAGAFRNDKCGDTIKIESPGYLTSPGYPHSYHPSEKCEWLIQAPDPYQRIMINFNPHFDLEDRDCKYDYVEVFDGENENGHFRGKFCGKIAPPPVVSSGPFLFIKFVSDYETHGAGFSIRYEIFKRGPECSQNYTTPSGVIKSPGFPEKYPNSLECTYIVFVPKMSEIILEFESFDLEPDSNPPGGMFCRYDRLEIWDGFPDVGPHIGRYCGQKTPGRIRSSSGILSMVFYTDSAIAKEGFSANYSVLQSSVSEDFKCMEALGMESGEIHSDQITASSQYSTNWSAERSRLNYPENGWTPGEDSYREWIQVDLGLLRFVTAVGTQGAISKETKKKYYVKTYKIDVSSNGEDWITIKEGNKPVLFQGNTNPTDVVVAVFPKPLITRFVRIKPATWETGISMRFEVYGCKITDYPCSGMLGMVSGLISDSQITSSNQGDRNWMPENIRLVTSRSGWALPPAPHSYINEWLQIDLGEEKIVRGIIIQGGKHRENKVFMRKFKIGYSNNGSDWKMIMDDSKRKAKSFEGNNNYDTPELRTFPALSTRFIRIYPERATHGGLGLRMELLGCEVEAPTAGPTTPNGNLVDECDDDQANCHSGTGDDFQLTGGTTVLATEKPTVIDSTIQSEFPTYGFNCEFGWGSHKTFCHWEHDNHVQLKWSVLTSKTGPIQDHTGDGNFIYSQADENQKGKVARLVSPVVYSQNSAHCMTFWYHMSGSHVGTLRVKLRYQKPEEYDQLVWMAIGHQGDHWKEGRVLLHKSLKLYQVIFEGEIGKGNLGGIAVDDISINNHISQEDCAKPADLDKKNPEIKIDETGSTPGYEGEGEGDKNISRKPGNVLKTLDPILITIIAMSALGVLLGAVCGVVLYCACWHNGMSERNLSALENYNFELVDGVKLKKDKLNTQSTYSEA
SKN-1 inh: suppressors of acrylamide-induced Pgst-4::GFP reporter in worms, primary screen, SKN-1 inhibitor project, whole organism, uHTS, GFP/RFP fluorescence ratio, strain VP596; C. elegans VP596 Pgst-4::GFP/RFP ratio, 24 h; inhibition, % at 21.8 µM; hit rate 0.49% among 360,000;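 active = interference check ratio from 0.5 to 1.5 plus GFP to RFP signal ratio inhibition reaching or exceeding a fixed threshold, cut at about 30% in these data, passing the limit was not always enough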
MEKK2wt confirm: modulators of MEK5 binding to wildtype MEKK2, confirmation, biochemical, single concentration, multiplex bead flow cytometry | Alexa488-MEK5 binding to MEKK2 WT; actives lie on both sides | binding response (% of control), % at 10 µM | hit rate 2.4% among 5,900 | shares compounds with MEKK3 PB1 HTS; in the data active = binding response below about 16% or above about 210%; inactive = in between
MEKK2mut-MEK5: mutant MEKK2 PB1-MEK5 binding signal retest – biochemical, single concentration, multiplex bead flow cytometry, confirmation; AID 1893, 2009; percent response, % at 10 µM; hit rate 2% among 5,900; Alexa488-MEK5 binding to MEKK2 mutant; shares compounds with MEKK3 PB1 HTS; in the data active = percent response mostly above about 71%, no sharp cut-off; inactive = mostly below about 38%;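 also: higher means compound restores mutant binding toward wildtype level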
MEKK3-MEK5 inh: MEKK3 wild-type PB1 binding to MEK5, inhibitors, confirmation, biochemical, bead multiplex flow cytometry, single concentration, wildtype. Alexa488-MEK5 binding to MEKK3; hits give low values. shares compounds with MEKK3 PB1 HTS. binding response (% of control), % at 10 µM. AID 1894, 2009. hit rate 1.8% among 5,900;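 active = binding response below 72% of control, or above a set upper limit, though filed actives all read lower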;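 also: 100% = DMSO only wells and 0% = binding blocked by excess unlabeled MEK5; lower values mean stronger disruption of MEK5 binding to MEKK3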
An asterisk follows results filed as active; / = no result shown; [ ] = another dose, or the depositor's remark.

SMILES	MEKK2mut PB1 HTS	MEKK2 WT-MEK5	MEKK3 PB1 HTS	NRP1-CendR mod	SKN-1 inh	MEKK2wt confirm	MEKK2mut-MEK5	MEKK3-MEK5 inh
COc1cc(C(C)n2nnc3ccccc32)ccc1O (stereo not drawn)	/	/	/	0	17	/	/	/
CN1/C(=C\C(=O)c2cccnc2)C(C)(C)c2ccccc21	0	105	147*	4	6	85	-9	76
COc1ccc(CCNC(=O)C2CC(O)CN2S(=O)(=O)c2ccc(Cl)cc2)cc1OC (stereo not drawn)	/	/	/	-11	6	/	/	/
Cc1noc(C)c1CSc1ncnc2sc3c(c12)CCC3	3	104	133*	/	/	97	-6	98
Cc1ccc(-n2nnnc2-c2cccc(C)c2)cc1	-4	94	97	-10	1	/	/	/
COc1ccc2c(c1)[nH]c1c(N3CCN(Cc4ccc5c(c4)OCO5)CC3)ncnc12	8	152*	114	-4	21	146	33	107
Cc1nc(-n2nnc(CO)c2CO)nc2c1CCC2	4	116	138*	-6	-8	93	-3	100
c1ccc(COc2ccc(OCCCNC3CCCC3)cc2)cc1	10	140*	108	3	8	127	17	101
CC(=O)NS(=O)(=O)c1ccc(N=c2ssc3c2-c2cc(C)ccc2NC3(C)C)cc1	0	97	129*	-4	7	90	-7	96
COCC(=O)OCC(=O)Nc1cc([N+](=O)[O-])ccc1Cl	-10	89	95	-8	1	/	/	/
C1CCCCCC(NCCN2CCNCC2)CCCCC1	22	158*	105	-4	6	142	19	100
NC(N)=N/N=C/c1ccc(OS(=O)(=O)c2ccccc2)cc1	21	146*	73	1	-4	129	12	105
CCOC(=O)N1CCN(c2nc3ccc(C)cc3n3cnnc23)CC1	-2	99	102	1	-4	/	/	/
CC1=NN(c2ccc(C)cc2)C(=O)/C1=C/c1ccc(-c2cc([N+](=O)[O-])ccc2O)o1	-8	86	89	16	-13	/	/	/
Nc1ccc2nc(Cc3ccccc3)[nH]c2c1	-12	47*[inhibitor]	41*[inhibitor]	-1	3	105	8	104
COc1cccc(OCC(O)CN2CCC(CN3C(=O)c4cccc5cccc(c45)C3=O)CC2)c1 (stereo not drawn)	-3	156*	115	8	-1	115	11	100
COc1ccccc1N1CCN(C(=O)C2CC2)CC1	/	/	/	2	-10	/	/	/
O=S(=O)(Cc1ccccc1)C(c1ccccc1)S(=O)(=O)Cc1ccccc1	/	/	/	-6	21	/	/	/
COc1ccccc1Nc1nc2nonc2nc1N1CCCCC1C (stereo not drawn)	-3	97	99	11	14	/	/	/
CCN(CC)CCNc1ncnc2c1sc1nc(N3CCOCC3)c3c(c12)CC(C)(C)SC3	17	130	101	-4	-29	/	/	/
Cc1ccc(OCCn2c(SCCO)nc3c(N)ncnc32)cc1	12	113	110	9	5	/	/	/
C=CCc1cccc2cc(C(=O)Nc3ccc(CC(=O)O)cc3)c(=O)oc12	1	101	139*	-8	5	98	-1	102
Cc1ccc(OCc2nnn(CC(=O)NS(=O)(=O)c3c(C)noc3C)c2-c2ccccc2)cc1	/	/	/	12	1	/	/	/
COc1cccc(C(=O)NCCCN2CCN(CCCNC(=O)c3cccc(OC)c3)CC2)c1	1	107	128*	5	-7	115	12	103
COc1cc(C(CCN2CCCC2)c2c(OC)cc(OC)c3ccc(=O)oc23)cc(OC)c1OC (stereo not drawn)	5	98	94	20	1	/	/	/
SMILES	MEKK2mut PB1 HTS	MEKK2 WT-MEK5	MEKK3 PB1 HTS	NRP1-CendR mod	SKN-1 inh	MEKK2wt confirm	MEKK2mut-MEK5	MEKK3-MEK5 inh
COc1ccc(NC(=O)CC2C(=O)N(Cc3ccccc3)C(=S)N2CCN2CCOCC2)cc1 (stereo not drawn)	0	98	94	-6	-2	/	/	/
COc1cc(-n2c(C)nc3ncn(-c4ccccc4)c3c2=O)cc(OC)c1OC	/	/	/	3	5	/	/	/
O=C1C=C(O)c2[nH]c(=O)ccc2C1=O	/	/	/	10	17	/	/	/
Cc1onc(-c2ccccc2)c1-c1ccnc(N)n1	-11	105	95	0	5	/	/	/
O=C(NCc1ccccc1)C(c1ccc(Cl)cc1)N(C(=O)c1csnn1)C1CC1 (stereo not drawn)	1	97	97	5	10	/	/	/
COC(=O)c1cn(-c2nc3ccccc3s2)nn1	/	/	/	1	18	/	/	/
CC(C)CN(C(=O)Cn1c(C(F)(F)F)nc2ccccc21)c1c(N)n(Cc2ccccc2)c(=O)[nH]c1=O	/	/	/	-17	-3	/	/	/
CCN(CC)CC(C)CNC(=O)C1(O)c2ccccc2NC(=O)N1c1ccc(Cl)c(Cl)c1 (stereo not drawn)	8	107	107	9	5	/	/	/
COc1ccc(C(C)=O)cc1COC(=O)CNC(=O)c1ccccc1F	-1	103	138*	-17	5	100	6	103
C=CCc1ccccc1OCC(=O)O	-11	53	45*[inhibitor]	12	2	96	0	99
CC1CN(C(=O)c2ccc(Oc3ccccc3)cc2)CC(C)O1 (stereo not drawn)	-4	86	70*[inhibitor]	2	12	99	-5	98
COc1cc(CCCN2C(=O)C(=O)NC[C@@H]2C(C)O)cc(OC)c1OC (stereo partly drawn)	4	2.0*[inhibitor]	2.0*[inhibitor]	4	7	102	-4	97
